Laboratory results: the supplement of paper PMC7411054
Structures can show the parent of a compound that is named as a salt.

Legend:
Assay in all cases: phenotypically active (imaging signature differs from DMSO and reproducible) at any of 0.3-9 uM (binary (1 = active, 0 = inactive)); higher = active
Conditions in all cases: treatment time: 24 h
A549-ACTB-RAB5A = test system: A549-ACTB-RAB5A
Method in brief: (§1)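 Four wells per concentration (0.3, 1, 3 or 9 µM) were treated for 24 h in each of fifteen gene-edited reporter lines from A549, HepG2 and WPMY1 cells, then imaged live. After normalising live-cell features to solvent control wells, deviation was defined as ≥3 of 4 wells lying past the 95th percentile of control Euclidean distances. Reproducibility was defined as a median replicate Pearson correlation above the 95th percentile of non-replicates. Both had to hold for phenotypic activity.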

A549-CANX-COX4 = test system: A549-CANX-COX4
Method in brief: as §1

A549-GM130-SQSTM1 = test system: A549-GM130-SQSTM1
Method in brief: as §1

A549-TP53BP1-CLTA = test system: A549-TP53BP1-CLTA
Method in brief: as §1

A549-TUBA1B-RELA = test system: A549-TUBA1B-RELA
Method in brief: as §1

HepG2-ACTB-RAB5A = test system: HepG2-ACTB-RAB5A
Method in brief: as §1

HepG2-CANX-COX4 = test system: HepG2-CANX-COX4
Method in brief: as §1

HepG2-GM130-SQSTM1 = test system: HepG2-GM130-SQSTM1
Method in brief: as §1

HepG2-TP53BP1-CLTA = test system: HepG2-TP53BP1-CLTA
Method in brief: as §1

HepG2-TUBA1B-RELA = test system: HepG2-TUBA1B-RELA
Method in brief: as §1

WPMY1-ACTB-RAB5A = test system: WPMY1-ACTB-RAB5A
Method in brief: as §1

WPMY1-CANX-COX4 = test system: WPMY1-CANX-COX4
Method in brief: as §1

WPMY1-GM130-SQSTM1 = test system: WPMY1-GM130-SQSTM1
Method in brief: as §1

WPMY1-TP53BP1-CLTA = test system: WPMY1-TP53BP1-CLTA
Method in brief: as §1

WPMY1-TUBA1B-RELA = test system: WPMY1-TUBA1B-RELA
Method in brief: as §1

Measured: phenotypically active

C[C@@H]1O[C@@H](O[C@H]2[C@H](Oc3cc(O)c4c(c3)O[C@H](c3ccc(O)cc3)CC4=O)O[C@H](CO)[C@@H](O)[C@@H]2O)[C@H](O)[C@H](O)[C@H]1O [Naringin hydrate]
inactive: A549-ACTB-RAB5A 0 | A549-CANX-COX4 0 | A549-GM130-SQSTM1 0 | A549-TP53BP1-CLTA 0 | A549-TUBA1B-RELA 0 | HepG2-ACTB-RAB5A 0 | HepG2-CANX-COX4 0 | HepG2-GM130-SQSTM1 0 | HepG2-TP53BP1-CLTA 0 | HepG2-TUBA1B-RELA 0 | WPMY1-ACTB-RAB5A 0 | WPMY1-CANX-COX4 0 | WPMY1-GM130-SQSTM1 0 | WPMY1-TP53BP1-CLTA 0 | WPMY1-TUBA1B-RELA 0

CCc1cccc2c3c([nH]c12)C(CC)(CC(=O)O)OCC3 (stereo not given) [etodolac]
inactive: A549-ACTB-RAB5A 0 | A549-CANX-COX4 0 | A549-GM130-SQSTM1 0 | A549-TP53BP1-CLTA 0 | A549-TUBA1B-RELA 0 | HepG2-ACTB-RAB5A 0 | HepG2-CANX-COX4 0 | HepG2-GM130-SQSTM1 0 | HepG2-TP53BP1-CLTA 0 | HepG2-TUBA1B-RELA 0 | WPMY1-ACTB-RAB5A 0 | WPMY1-CANX-COX4 0 | WPMY1-GM130-SQSTM1 0 | WPMY1-TP53BP1-CLTA 0 | WPMY1-TUBA1B-RELA 0

Cc1cc(C(=O)NNCc2ccccc2)no1 [isocarboxazid]
inactive: A549-ACTB-RAB5A 0 | A549-CANX-COX4 0 | A549-GM130-SQSTM1 0 | A549-TP53BP1-CLTA 0 | A549-TUBA1B-RELA 0 | HepG2-ACTB-RAB5A 0 | HepG2-CANX-COX4 0 | HepG2-GM130-SQSTM1 0 | HepG2-TP53BP1-CLTA 0 | HepG2-TUBA1B-RELA 0 | WPMY1-ACTB-RAB5A 0 | WPMY1-CANX-COX4 0 | WPMY1-GM130-SQSTM1 0 | WPMY1-TP53BP1-CLTA 0 | WPMY1-TUBA1B-RELA 0

NCCC(=O)NCCc1c[nH]cn1 [Carcinine]
inactive: A549-ACTB-RAB5A 0 | A549-CANX-COX4 0 | A549-GM130-SQSTM1 0 | A549-TP53BP1-CLTA 0 | A549-TUBA1B-RELA 0 | HepG2-ACTB-RAB5A 0 | HepG2-CANX-COX4 0 | HepG2-GM130-SQSTM1 0 | HepG2-TP53BP1-CLTA 0 | HepG2-TUBA1B-RELA 0 | WPMY1-ACTB-RAB5A 0 | WPMY1-CANX-COX4 0 | WPMY1-GM130-SQSTM1 0 | WPMY1-TP53BP1-CLTA 0 | WPMY1-TUBA1B-RELA 0

COC(=O)[C@H]1[C@H]2C[C@H]3c4[nH]c5ccccc5c4CCN3C[C@@H]2CC[C@@H]1O [Corynanthine hydrochloride]
inactive: A549-ACTB-RAB5A 0 | A549-CANX-COX4 0 | A549-GM130-SQSTM1 0 | A549-TP53BP1-CLTA 0 | A549-TUBA1B-RELA 0 | HepG2-ACTB-RAB5A 0 | HepG2-CANX-COX4 0 | HepG2-GM130-SQSTM1 0 | HepG2-TP53BP1-CLTA 0 | HepG2-TUBA1B-RELA 0 | WPMY1-ACTB-RAB5A 0 | WPMY1-CANX-COX4 0 | WPMY1-GM130-SQSTM1 0 | WPMY1-TP53BP1-CLTA 0 | WPMY1-TUBA1B-RELA 0

CCN(CC)CC(=O)Nc1c(C)cccc1C [lidocaine]
inactive: A549-ACTB-RAB5A 0 | A549-CANX-COX4 0 | A549-GM130-SQSTM1 0 | A549-TP53BP1-CLTA 0 | A549-TUBA1B-RELA 0 | HepG2-ACTB-RAB5A 0 | HepG2-CANX-COX4 0 | HepG2-GM130-SQSTM1 0 | HepG2-TP53BP1-CLTA 0 | HepG2-TUBA1B-RELA 0 | WPMY1-ACTB-RAB5A 0 | WPMY1-CANX-COX4 0 | WPMY1-GM130-SQSTM1 0 | WPMY1-TP53BP1-CLTA 0 | WPMY1-TUBA1B-RELA 0

CC(C)(C)NCC(O)c1ccc(O)c(CO)c1 (stereo not given) [albuterol]
inactive: A549-ACTB-RAB5A 0 | A549-CANX-COX4 0 | A549-GM130-SQSTM1 0 | A549-TP53BP1-CLTA 0 | A549-TUBA1B-RELA 0 | HepG2-ACTB-RAB5A 0 | HepG2-CANX-COX4 0 | HepG2-GM130-SQSTM1 0 | HepG2-TP53BP1-CLTA 0 | HepG2-TUBA1B-RELA 0 | WPMY1-ACTB-RAB5A 0 | WPMY1-CANX-COX4 0 | WPMY1-GM130-SQSTM1 0 | WPMY1-TP53BP1-CLTA 0 | WPMY1-TUBA1B-RELA 0

CC1=NN(c2ccc(C(=O)O)cc2)C(=O)/C1=C\c1ccc(-c2cc(C)c(C)cc2[N+](=O)[O-])o1
inactive: A549-ACTB-RAB5A 0 | A549-CANX-COX4 0 | A549-GM130-SQSTM1 0 | A549-TP53BP1-CLTA 0 | A549-TUBA1B-RELA 0 | HepG2-ACTB-RAB5A 0 | HepG2-CANX-COX4 0 | HepG2-GM130-SQSTM1 0 | HepG2-TP53BP1-CLTA 0 | HepG2-TUBA1B-RELA 0 | WPMY1-ACTB-RAB5A 0 | WPMY1-CANX-COX4 0 | WPMY1-GM130-SQSTM1 0 | WPMY1-TP53BP1-CLTA 0 | WPMY1-TUBA1B-RELA 0

CNCC[C@@H](Oc1ccccc1C)c1ccccc1 [atomoxetine]
inactive: A549-ACTB-RAB5A 0 | A549-CANX-COX4 0 | A549-GM130-SQSTM1 0 | A549-TP53BP1-CLTA 0 | A549-TUBA1B-RELA 0 | HepG2-ACTB-RAB5A 0 | HepG2-CANX-COX4 0 | HepG2-GM130-SQSTM1 0 | HepG2-TP53BP1-CLTA 0 | HepG2-TUBA1B-RELA 0 | WPMY1-ACTB-RAB5A 0 | WPMY1-CANX-COX4 0 | WPMY1-GM130-SQSTM1 0 | WPMY1-TP53BP1-CLTA 0 | WPMY1-TUBA1B-RELA 0

O=C(CCc1ccc(O)cc1)c1c(O)cc(O)cc1O[C@@H]1O[C@H](CO)[C@@H](O)[C@H](O)[C@H]1O [Phloridzin]
inactive: A549-ACTB-RAB5A 0 | A549-CANX-COX4 0 | A549-GM130-SQSTM1 0 | A549-TP53BP1-CLTA 0 | A549-TUBA1B-RELA 0 | HepG2-ACTB-RAB5A 0 | HepG2-CANX-COX4 0 | HepG2-GM130-SQSTM1 0 | HepG2-TP53BP1-CLTA 0 | HepG2-TUBA1B-RELA 0 | WPMY1-ACTB-RAB5A 0 | WPMY1-CANX-COX4 0 | WPMY1-GM130-SQSTM1 0 | WPMY1-TP53BP1-CLTA 0 | WPMY1-TUBA1B-RELA 0

C[C@H](N[C@@H](CCc1ccccc1)C(=O)O)C(=O)N1CCC[C@H]1C(=O)O [enalaprilat]
inactive: A549-ACTB-RAB5A 0 | A549-CANX-COX4 0 | A549-GM130-SQSTM1 0 | A549-TP53BP1-CLTA 0 | A549-TUBA1B-RELA 0 | HepG2-ACTB-RAB5A 0 | HepG2-CANX-COX4 0 | HepG2-GM130-SQSTM1 0 | HepG2-TP53BP1-CLTA 0 | HepG2-TUBA1B-RELA 0 | WPMY1-ACTB-RAB5A 0 | WPMY1-CANX-COX4 0 | WPMY1-GM130-SQSTM1 0 | WPMY1-TP53BP1-CLTA 0 | WPMY1-TUBA1B-RELA 0
